Compound activity (PubChem BioAssay)
Only some compounds are listed: those with a hit (about 2.3% of all), similar ones and a draw of the others.
Nrf2 activator: activators of Nrf2 (ARE) signaling; 410,000 compounds, 0.31% hits; Potency, µM (highest dose often 46.1 µM), inactives show at the top dose activation, most hits filed as activators; AREc32 ARE-luciferase reporter (MCF7-derived line), luminescence, 24 h; further: potency means the concentration at half of the fitted maximal effect; % of control where 0% means no effect; nearly all actives have a fitted effect of over 65% in size
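Cells of the AREc32 ARE-luciferase line are plated in OPTI-MEM containing 5% FBS and left overnight at 37 deg C. Compounds are pinned in, incubation continues 24 hr, and firefly luciferase signal is then measured.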
IL-2 act: activators of IL-2; IL-2 activation reporter assay, cell-based qHTS; stimulated with anti-CD3/CD4/CD28 beads; in transgenic mouse T cells; activation, % (series mostly up to about 46 µM); 360,000 compounds, 0.065% hits; in the data active means activation above about 50%; inconclusive means mostly about 30% to 49%; further: 0% is about no effect
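Screening format: compound pinned onto unstimulated transgenic mouse T cells, 60 min incubation, then anti-CD3/anti-CD4/anti-CD28 bead stimulation for 18 hours at 37 degrees C, followed by EGFP and DsRed detection.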
Nrf2 inh: inhibitors of Nrf2 signaling; A549 ARE-Fluc reporter, luciferase luminescence, 18-24 h; Potency, µM (titrated, usually from 46 µM), for the others: top-dose activity change, negative = inhibition, actives largely listed as inhibitors; 360,000 compounds, 2.1% hits; AID 504444; further: potency means the concentration at half of the fitted maximal effect; on the % scale 0 is the no-effect control and ±100 the full control effect; nearly all actives have a fitted effect of over 60% in size
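Cells were seeded and rested 2 h, then exposed to compounds for 18-24 h. CellTiter-Fluor was read first as a viability measure. BugLite was added 15 min before the final luminescent read of ARE-luciferase activity in A549 cells.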
A549 tox: kills or reduces viability of A549 cells in Nrf2 counter-screen; A549 ARE-Fluc cells, CellTiter-Fluor viability, 18-24 h; Potency, µM (highest dose often 46 µM), for the others: at the top dose activity change, negative = cytotoxicity, most hits filed as inhibitors; 390,000 compounds, 0.16% hits; AID 504648; further: potency means the concentration at half of the fitted maximal effect; on the % scale 0 is the no-effect control and ±100 the full control effect
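A549 ARE-Fluc cells in 5% FBS OPTI-MEM, 5000 cells/well, rested 2 h then exposed to compounds in concentration-response for 18-24 h at 37 °C. Viability by CellTiter-Fluor fluorescence (Ex 405/Em 525) after 30 min; luciferase luminescence (BugLite, 15 min, RT) read afterwards.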
Active calls of the source: *; ? = inconclusive; . = no result shown; [ ] = remark or other dose. Unless noted, the call rests on the fitted dose curve; in most records, active means well fitted curve in the direction sought with a large enough effect; inconclusive means small, poorly fitted or top-dose-only effect, or another doubt; inactive means no such curve, though single readings can be large; an effect the other way counts as inactive or inconclusive.

SMILES	Nrf2 activator	IL-2 act	Nrf2 inh	A549 tox
COc1ccc(OCc2cc(C3Nc4ccccc4C(=O)N3Cc3ccccc3)ccc2OC)cc1 (stereo not given)	.	.	-25%	-5%
COc1ccccc1CNC(=O)c1cnc2sc(N3CCOCC3)nn2c1=O	5%	.	?	0%
Nc1nc(N)c(-c2cccc(C(F)(F)F)c2)c(Cc2cccc(C(F)(F)F)c2)n1	3%	0	15µM*	2%
O=S(=O)(c1ccc(Oc2ccc(Br)cc2F)nc1)N1CCCCC1	0%	-2	16µM*	-15%
O=C(Nc1nc(-c2ccccn2)cs1)c1cccc(S(=O)(=O)N2CCOCC2)c1	1%	2	3.3µM*	?
Cc1ccc2nc(-c3ccc(NS(C)(=O)=O)cc3)cc(-c3ccccc3)c2c1	0%	-5	.	-6%
Cc1ccc(C(=O)Nc2ccc(S(=O)(=O)NCc3ccco3)cc2)cc1	4%	3	14%	-2%
Cc1ccc(S(=O)(=O)N2CCN(c3nc(-c4cccnc4)nc4ccccc34)CC2)cc1	.	.	8%	-2%
CCC(=O)Nc1sc2c(c1C(=O)Nc1ccccc1C)CCC(C)C2 (stereo not given)	0%	.	.	4%
COc1cc2c(cc1NC(=O)CSc1ccccc1)oc1ccccc12	6%	-1	15%	-1%
Cc1ccc(C)c(CN2C(=O)c3ccccc3S(=O)(=O)c3ccc(C(=O)NCc4ccccc4)cc32)c1	0%	.	7%	-1%
COc1cc(C2CC(=O)N(Cc3ccc(F)cc3)c3ccccc3S2)cc(OC)c1OC (stereo not given)	-3%	.	16µM*	-20%
Cc1ccc(C)c(NC(=O)Cn2cc(S(=O)(=O)N3CCCC3)c(S(=O)(=O)N3CCCC3)c2)c1	0%	.	?	6%
CCC1CN(C(=O)N2CCC(C(=O)NCCC3=CCCCC3)CC2)c2ccccc2O1 (stereo not given)	0%	.	6%	13%
COC(=O)c1ccccc1S(=O)(=O)Nc1cc(=O)c2ccccc2[nH]1	.	.	?	13%
COCCCNC(=O)c1ccc(-n2c(-c3ccccc3)cc3c2CCCC3)cc1	13µM*	.	-10%	2%
Cc1cccc(NC(=O)c2cnc3sc(N4CCCC4)nn3c2=O)c1C	0%	.	?	4%
Cn1c(SCc2ccc(F)cc2)nc2ccc(C(=O)NCc3ccc(F)cc3)cc21	0%	.	23µM*	?
COc1cccc(NC(=O)c2oc3ccccc3c2NC(=O)C(C)(C)C)c1	0%	-3	9.2µM*	-3%[1.84 µM]
Cc1ccc(C)c(N2CCN(CCCNC(=O)c3cnn(-c4ccccc4)c3C3CCN(C(=O)OC(C)(C)C)CC3)CC2)c1	-1%	.	18µM*	?
O=C(Nc1ccc(S(=O)(=O)N2CCCC2)cc1)C1CCN(S(=O)(=O)c2ccc(F)cc2)CC1	3%	0	23µM*	0%
CSc1nc(N)nc(SCCS(=O)(=O)c2ccc(Cl)cc2)c1C#N	13µM*	-1	?	-1%[1.84 µM]
Cc1ccccc1NS(=O)(=O)c1ccc(C(=O)NCC(C)(C)N2CCOCC2)cc1	0%	2	10µM*	-7%
Cc1ccc(C(C)C)cc1NC(=O)Nc1ccc([N+](=O)[O-])cc1	-1%	-4	21µM*	?
O=C(C[n+]1cccc(CNC(=O)c2ccc(OC(F)F)cc2)c1)c1ccccc1	0%	0	?	6%
SMILES	Nrf2 activator	IL-2 act	Nrf2 inh	A549 tox
O=C(O)CCCn1c(O)c(C=C2N=c3ccccc3=N2)sc1=S	14µM*	-1	-14%	?
CCC(=O)Nc1ccc(N2CCCCC2)c(C(=O)Nc2ccc(OC)cc2)c1	3%	0	18µM*	-15%
O=C(NCc1ccccc1)C(C1CC1)n1c(-c2cccs2)nc2ccccc21 (stereo not given)	.	0	.	.
O=C(Cn1cnnn1)Nc1cccc(S(=O)(=O)N2CCCCC2)c1	-1%	-1	-10%	-7%
CCc1nc(N2CCN(C(=O)c3ccco3)CC2)c(C#N)c2c1COC(C)(C)C2	0%	-3	15µM*	-10%
COc1ccc(OC)c(CNS(=O)(=O)c2ccc3[nH]c4c(c3c2)CCCCC4)c1	-1%	.	16µM*	-11%
O=C(N/N=C/C=C/c1ccccc1)c1cccs1	4%	1	7%	-4%
CC(C)c1nn2c(=O)cc(COC(=O)c3ccco3)nc2s1	8%	.	14%	5%
Nc1cc2c3c(cccc3c1)C(=O)N(CCN1CCCC1)C2=O	3%	0	13µM*	?
O=c1/c(=C/c2ccc(O)c([N+](=O)[O-])c2)sc2nc3ccccc3n12	2%	0	3%	-22%
COc1cc2[nH]c(=S)nc(NC3CCCCCC3)c2cc1OC	9%	-5	1%	2%
N#Cc1nc(Nc2ccccc2)nc(NC2CCCCC2)n1	.	.	?	-11%
Cc1ccccc1CNC(=O)c1ccc(CSc2nc3cccnc3n2Cc2ccccc2)cc1	4%	.	-21%	-4%
O=S(=O)(c1cccc(C(F)(F)F)c1)n1c(/C=C/c2ccccc2)nc2ccccc21	1%	.	.	18%
COc1cccc(-c2noc(-c3cc4ccccc4oc3=O)n2)c1OC	11µM*	.	?	1%
CCc1ccc(-c2cc(C(=O)Nn3cnnc3)c3ccccc3n2)cc1	-2%	-3	9.2µM*	2%
C=CCn1c(SCc2c(C)noc2C)nc2sc3c(c2c1=O)CCCCC3	-1%	0	16µM*	-28%
Cn1nc(CC(=O)NCc2ccc(C(F)(F)F)cc2)c2ccccc2c1=O	0%	9	?	-7%
Cc1cc(/C=C2/SC(=S)N(c3cccc(Cl)c3)C2=O)c(C)n1-c1cccnc1	4%	-2	?	-15%
COc1ccc(-c2nnc(N(C)C(=O)c3ccco3)s2)cc1OC	3%	0	-2%	5%
O=c1[nH]c(O)c(/C=C2\C=Nc3ccccc32)[nH]1	4µM*	-3	?	?
COc1ccc(CCNC(=O)[C@H](C)N2C(=O)N3CCc4c([nH]c5ccccc45)[C@@]3(C)C2=O)cc1OC	4%	-1	16µM*	-18%
OC1CCCN(c2c3c(nc4cc(-c5cccc(Cl)c5)nn24)CCC3)C1 (stereo not given)	3%	1	4.6µM*	-28%
COc1ccc(-c2nc(NC(=O)Cn3ccc(C(F)(F)F)n3)sc2C)cc1	2%	0	21µM*	?
COc1ccc(CCNc2nc(-c3sc(C)nc3C)cs2)cc1OC	0%	-5	21µM*	?
Cc1ccc(C)c(S(=O)(=O)N2CCCC2CNC(=O)c2ccc([N+](=O)[O-])cc2)c1 (stereo not given)	0%	0	18µM*	-1%
CCOc1ccc(N(C(=O)c2ccc(C)cc2)S(=O)(=O)c2ccc3c(c2)n(C)c(=O)n3C)cc1	2%	.	18%	10%
